Measurements reported in the supplement of paper PMC11417369.
± gives the standard deviation of the averaged measurements. In all, about 25,000 sequences were measured (“ln(normalized median fluorescence intensity)”: median about 7.9, highest 2% from about 11 on). The full list was thinned out, with the highest values kept by preference.

Each sequence was assayed on PfAP2-I AP2 domain 3 (GST-tagged) (assay: gcPBM binding intensity (ln(normalized median fluorescence intensity)); higher = stronger DNA binding).
Method in brief: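 The binding buffer was 1× PBS containing 1% milk, 0.2 mg/ml BSA, 0.5% salmon testes DNA and 0.03% Triton X-100. In it, GST-tagged P. falciparum DNA-binding domains expressed in E. coli were applied for 1 h to an Agilent 4 × 180k array of primer-extended double-stranded 36-bp intergenic genomic probes plus negative controls. Binding intensity, read with Alexa488 anti-GST antibody and a 488 nm scan, is the highest Masliner-normalised natural-log median intensity across replicate spots of either probe orientation.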

Sequence | gcPBM binding intensity (ln)
ATCAAATTTGGACATGCATGTGTGTGTAAAACCATG [TGCATGCA_site309] | 8.52 ± 0.41
ATTTATATAAAGAATGTACACACAGAAATGCACCCA [CACACA_site8715] | 11 ± 0.83
TTAGTAAATACATTTGCACACATTATTTTTTAACAT [CACACA_site5448] | 9.36 ± 0.11
AATAAGTAACAAAATACACACATATAGGTAATTATA [CACACA_site6949] | 7.62 ± 0.59
TTTTTTTTTAAGCAAAGGAAATCAAAATAAAAATAT [CACACA_negctrl_site719] | 7.92 ± 0.56
CTTATTTTGTTATAAGTGCATTTTTTAAAATTTCTT | 9.05 ± 0.42
ATTATTATTAATCTTGTGCACATATATTTTAATTAG | 10.6 ± 0.23
CAATATTATAGATATACACACATAATGTGTAAAAAC [CACACA_site6631] | 7.87 ± 0.79
TACTTTTTTTTTTTTTTTTTTTTTTTTTCCCTTTTT [CACACA_negctrl_site761] | 7.47 ± 0.53
TATATTGCAAAAAGTACACACATAAATAAATACATA [CACACA_site6589] | 8.2 ± 0.24
TATATATATATATATGTGCACATATATATGATATTA | 9.79 ± 0.28
TAGGAAAAAAATACAGTGCAATTTTTATATAAATAA [GTGCAC_site9979] | 8.62 ± 0.5
GTCAATATTTAGATATGTACTAAGGAGTGCTATATA [XGTACX_site222] | 10.2 ± 0.55
AATATAAATAATTATACACACTTAATATATATATAC [CACACA_site5533] | 7.9 ± 0.33
GGTATTTATGGACGCGTGCACACACATATGAACAAA | 9.9 ± 0.14
TAGGTCCTCATTTTATGTACATAAAGAAATATGATT [XGTACX_site4138] | 7.86 ± 0.36
ATAACAAAATGAAGAGTGCATTACCAAGTGGGTAAA [GTGCAC_site9450] | 10.93 ± 0.014
TGTTTTATTTTTTTTGTGCACATACCTTTAGCATCA [GTGCAC_site9812] | 10.64 ± 0.064
TTTCTTTCTTTCTTTTTTTAAATATTTTTTAAAAAT [TGCATGCA_negctrl_site206] | 7.98 ± 0.62
ATATATATATATATATGTACTAATTAATATTTCGAG [XGTACX_site580] | 9.45 ± 0.49
TAAATCAAAATAATTTAACACACAATTTTAATACTG [CACACA_site8744] | 7.34 ± 0.54
TATACAAGTATATAGGTGCATATATAAGTATATATT [GTGCAC_site9994] | 10.5 ± 0.53
TTGCATTAATTTATGTGTACATATAAATTTTTATTT [XGTACX_site3060] | 8.21 ± 0.15
AATTGTTCTATGATTTGTACACACTTTTTTTTAAAA [XGTACX_site5984] | 8.15 ± 0.52

Sequence | gcPBM binding intensity (ln)
TGATTATAAAAGTAGGTGCTACAAAAATTACACATT [GTGCAC_site9530] | 8.7 ± 0.45
AAATATATGTTATATGTGCACTTTTTTTTTTTTTTT [GTGCAC_site9667] | 10.21 ± 0.035
AACTCATAGGAGTGTGCACACAAAAAATTAAAAAAA [CACACA_site8996] | 9.52 ± 0.42
TAAATGAGAAGGACTGCACACTAAAATGGAAGGAGA [CACACA_site8449] | 8.23 ± 0.71
TATGGGTTTATATAGGTGCAATATATGTATATATAA | 11.2 ± 0.59
TAAATGCACATATACACACACCCAATTTTAAGTTTT [CACACA_site7428] | 9.31 ± 0.3
ATTTATATATATATAGGTACACATATTTATATATAA [XGTACX_site8487] | 7.58 ± 0.41
TATATATATTAAAAAGTGCATTATTCATATTATATA [GTGCAC_site9400] | 11.1 ± 0.73
TTGAAAAATGAGCACACACACAAATACATACATATT [CACACA_site3231] | 7.97 ± 0.36
TTTGAAATATATTTAGTGCATATATATTGATTATAA [GTGCAC_site9604] | 10.4 ± 0.34
AGCAAAACAAAAAAATTAAAATTAACATATAATCAT [GTGCAC_negctrl_site393] | 7.38 ± 0.62
GAAGTAGATGGAAAAGTGCACTGTAATGGTTATATT | 10.6 ± 0.035
AAAGAAAATAACAAAATTTTGAAAACATCACATTCG [CACACA_negctrl_site89] | 7.63 ± 0.69
TGGTTATTTATCTTTATTATAAATATTTACAAATAA [CACACA_negctrl_site1773] | 7.61 ± 0.38
CATCAAGTGAATTGTTGTACTTTACATTGTTTTTAT [XGTACX_site7261] | 7.89 ± 0.69
TATAAATTAAAATGTGTGCACTAAATTGAAATAGAA | 11.5 ± 0.53
TTCATTTTTTGCTTTCAACACACATACAATATATAT [CACACA_site9369] | 8.01 ± 0.49
TTTTTTTTATGTATCACACATAATTTTTTATTATGA [CACACA_site5534] | 7.63 ± 0.68
TTTATATTATTATATCTTATTAATTATTTATCATTT [TGCATGCA_negctrl_site73] | 7.28 ± 0.58
TGAACATATTAAAATTGTACATATGCACAATATGTA [XGTACX_site6801] | 8.53 ± 0.29
TTTTTATAGAATTTAACACACATTTCATATAAAAAA [CACACA_site7453] | 7.86 ± 0.47
TTTAGTGAGTTTGTTGTGCACTGAAAAAATTACAAT | 11.1 ± 0.18
ATAATATTTTAATGCACACACACAAAAAAAAAAAAA [CACACA_site2891] | 11.2 ± 0.61
AATAATAATAAAAATAAACACACATATATATGTATA [CACACA_site8928] | 7.57 ± 0.28

Sequence | gcPBM binding intensity (ln)
TTTGTTTTTTTGAGAGTGCAATATATATAAAAAGGG [GTGCAC_site9691] | 11.2 ± 0.64
TTTTTAATTTTGTGGGTGCTTTCGTGTTATTATATA | 9.415 ± 0.021
AAATAAATTTGACCAGTGCAATAACTTTGTATACCT [GTGCAC_site9446] | 11.2 ± 0.64
TTATAATACCTACAAAGTACAAACTTAAATATGAAC [XGTACX_site5684] | 7.68 ± 0.39
GGTCTAACAACATGCGCACACACATGAATATTCATA [CACACA_site1539] | 8.81 ± 0.49
TATATATATATATATGTGCACATATTTATATGTTTT | 9.85 ± 0.22
TATATACATATATGCACACAAAAAAATATATATTTT [CACACA_site1729] | 8.99 ± 0.11
TGTTGGCAGGTGAATGCATGCATATAAGTCTATCTG [TGCATGCA_site781] | 8.02 ± 1.1
TTTTGTTACTTTTATGTGCACTTATAAAACGAACTA [GTGCAC_site9551] | 11.3 ± 0.085
ATAGTAATGCATAAATATATATTATATATATATATA [XGTACX_negctrl_site576] | 9.21 ± 0.49
TTATTTTCTTTCTATGCACACGCACGTATTTGCCCA [CACACA_site9104] | 9.39 ± 0.16
GTGGTTATATATTAAGTGCATATTATAATTTTAAAC | 9.56 ± 0.14
AAAAAAATTAAATCAAGTACTCATTCTTAAATTATA [XGTACX_site1274] | 7.32 ± 0.49
AGTAGCAAATATTAAGTGCATATTATATAATGTGTA [GTGCAC_site9546] | 9.04 ± 0.16
TAAATTATAACGTGCACACATATTTAAAATGAAATG [CACACA_site2820] | 11.3 ± 0.23
AGCTACAAAAATTAATATATATATGTATAGTTATAC [TGCATGCA_negctrl_site531] | 7.38 ± 0.59
ACATATATTTTTTTTTGTACATATAAATATATATAT [XGTACX_site6491] | 8.7 ± 0.39
AAAAAAAAAATACAGGTGCAATAAGAAAAAAATGGT | 11.4 ± 0.57
ATATAATAAATGTAGGTGCATAAAAATATTTTGTTA [GTGCAC_site9780] | 11 ± 0.45
TGAACAGACAAATACACACACTCAAAAAAAAAAAAG [CACACA_site7287] | 7.68 ± 0.45
CATATTATATTCTGCTTACACACATATATATATATA [CACACA_site3059] | 9.36 ± 0.29
AAACAAAAAATATATACACACTAAACATAAAAAAAA [CACACA_site4185] | 7.81 ± 0.65
AAAAAAAAAAAAAAGGTGCAAATAAATTAACCTTAT | 11.4 ± 0.44
CTTATATTAATTATTACACACATATTTATAAATGCA [CACACA_site6501] | 8.07 ± 0.47

Sequence | gcPBM binding intensity (ln)
AAGTATTATTTTTATGCATGTGAAGTGCAAAATAAA [TGCATGCA_site198] | 11 ± 0.43
TATAATAATATTATAGTGCATATTATTTATATATAA [GTGCAC_site9820] | 9.72 ± 0.16
AAAAAAAATAAAATGAATAAATAAGAATTACATATT [CACACA_negctrl_site863] | 7.39 ± 0.65
ATATACATTCTATATACATGCATACTTCATTTTGTG [TGCATGCA_site966] | 8.03 ± 0.85
CATATAAAAATATATGCACACAAATAAAAAATTATA [CACACA_site9210] | 8.94 ± 0.39
GAAAAAATTTTATGGTGTACTTTATTTATTTATATA [XGTACX_site6323] | 8.06 ± 0.28
TTCTCATTCAAATTAGTGCATTTTTGTTATTACATT | 9.81 ± 0.2
ATATATATATATTTCGTGCACTGATAATATTATTTT | 11.2 ± 0.35
TTTTTGTTACCTATTGTGCACTTCATATAAATTAAA | 11.3 ± 0.35
TTGTTGTGTATTATCGTGCACATAATATAAAAGATT | 11.11 ± 0.078
TTTATAGTTTTTAATAGTACACATATTTTTAAGTAT [XGTACX_site5498] | 7.89 ± 0.2
TTCATATTCGATAAAGTGCATTAATTTTATTTATCA | 11.3 ± 0.73
ATTTTATATACAAAATGTACATATTTATTATATATG [XGTACX_site6732] | 7.74 ± 0.5
AAATATTATAAAAAGGTGCATTTTTATTATATGAGT | 10.5 ± 0.35
ACATATAATAAAATAGTGCATTGTTAGTTTTATATA | 10.4 ± 0.42
AATAAATAAATAAGTACACACATATAAATATAAATA [CACACA_site6271] | 7.91 ± 0.25
AATATTGCACCATTTTGTACATAATATATTCAAATA [XGTACX_site475] | 11.7 ± 0.74
GATAAAATGAGACCAGTGCATTATTAGTTGTACACC | 11.3 ± 0.53
ATTTTCTTTTCCATAGTGCAATATAATTATCCATCA [GTGCAC_site9547] | 11.3 ± 0.39
TAAAAAATGATAGAAGTGCATAAAATAATATATATA [GTGCAC_site9904] | 10.4 ± 0.13
TTCCTTTGTTGTCGTTGTACTTATATGGTTATAATT [XGTACX_site3082] | 8.29 ± 0.64
AAATATAATATATGCACACATACATACAGATATATA [CACACA_site4235] | 9.22
